Whole data set: some 33,000 sequences, median “E-score (dimensionless, -0.5 to 0.5)” near -0.058, cut for the highest 2% near 0.35. For the sample, the highest values were picked, then their nearest neighbours and some sequences at random.
Each sequence was assayed on MvaT (assay: PBM 8-mer E-score (mean of HK and ME arrays) (E-score (dimensionless, -0.5 to 0.5)); higher = stronger relative binding preference).
Procedure, shortened: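 Full-length P. aeruginosa MvaT carrying an N-terminal glutathione S-transferase tag was tested by protein binding microarray following a previously described protocol. Two universal double-stranded 60-mer arrays, ME and HK, were used, each with a constant 25-mer primer region and a variable 35-mer region covering all 8-mers. The rank-based E-score is the mean of the two arrays, parsed with a custom script. Its range runs from -0.5 to 0.5 for each 8-mer.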

Sequence | PBM 8-mer E-score
CAATCGGA | -0.0769
ACTAACTC | 0.118
AACTCTGC | 0.143
ATGGCACA | -0.0727
CATATTGA | 0.264
AATTAGAT | 0.284
GATAATCA | 0.176
ATAATGCA | 0.36
ACTAACTG | 0.191
TAAACTAA | 0.34
AGTCCGTC | -0.103
AACAATTG | 0.217
GATAAATC | 0.137
AATATGAT | 0.345
AACGGACA | -0.037
GATAATCC | 0.175
GAGGCACC | -0.229
GAGTAATA | 0.287
AATAAGTC | 0.298
GTGTTAAC | 0.219
ATTAAAAT | 0.29
AATAAAGC | 0.292
GTATGTTA | 0.288
GTTAAGTA | 0.203
GTTGTTAA | 0.257
AACTAGTA | 0.303

Sequence | PBM 8-mer E-score
TAGTTTAA | 0.398
ACTTAAAA | 0.226
ACTAAAAC | 0.289
AGTAGACA | -0.00875
ACAATACT | 0.223
GAACGTTA | 0.207
AGGCATAA | -0.0265
ATATACTA | 0.422
ACAGATGA | -0.0583
CGAATTTA | 0.157
GCAGCTAA | 0.0363
AATTTACA | 0.269
AAATAAGA | 0.309
AGTCCAAT | 0.0865
CAAATATA | 0.433
AATGTAAC | 0.267
CTGATAGC | -0.222
CATACTAG | 0.203
GTATTATA | 0.437
CGAGCTTC | -0.313
GCGAATAC | 0.0443
ATCATCGG | -0.0977
GTAACTGA | 0.199
AAATGTAA | 0.373
CAACCATA | 0.0988
CACAACGA | 0.0491

Sequence | PBM 8-mer E-score
CTCTCATA | 0.00755
AAACAATA | 0.375
ATTGGTGG | 0.00541
AAAGCTGG | -0.0254
AGATAATC | 0.136
AAACTTAC | 0.306
AGACCAAG | -0.0618
ACTGTGAC | 0.0208
GGGACAGA | -0.12
ACATTAAA | 0.359
ATCTAATA | 0.321
CTGATAAC | 0.136
ATTCATTA | 0.219
AACAATTC | 0.27
CAGTAGCC | -0.125
CGGTTTCC | -0.194
GGAGCCAC | -0.325
GGATTATA | 0.32
AAAACTTA | 0.386
AACTTTAG | 0.211
ACATATTC | 0.281
GTTTATTA | 0.407
CCCGGCGA | -0.269
AGAATAGA | 0.051
CCATTATA | 0.302
CAGTTGCG | -0.0888

Sequence | PBM 8-mer E-score
TCTTTTAA | 0.296
GGAATTAC | 0.149
ATCCCAGA | -0.203
ACGAGGCT | -0.135
ATACCGAG | -1.06e-05
ACAGGAAA | 0.0933
AAAATTAG | 0.162
TATAACGA | 0.374
CCTATTTC | 0.0116
CGCCCATC | -0.117
AAAGTTAA | 0.353
ATAAAAAG | 0.348
AATTATTA | 0.438
AAATTTAG | 0.238
AATTAAGC | 0.328
AGTTAACC | 0.142
AGGGTACC | -0.343
AATGTTAA | 0.387
AACAACTC | 0.185
TGGATACA | -0.00533
AAGGCAAC | 0.0918
AGTAGAGA | 0.0385
ACTAATTG | 0.308
AGTATACT | 0.422
CACTTTCA | 0.136
CTATTTTA | 0.261

Sequence | PBM 8-mer E-score
CTTTTACA | 0.0261
CTGCTGTC | -0.222
GAATAAGC | 0.194
ATATGTTG | 0.359
GATTAATC | 0.317
ACTTAATG | 0.287
ATATAACC | 0.37
ACGCAGGC | -0.282
ATAATTCA | 0.325
CGGGAGAG | -0.265
CGCTATTA | 0.18
GATTTAAC | 0.245
GATTGAAA | 0.12
ATGTAAAA | 0.247
ACGCGGCG | -0.275
AAGATAAG | 0.148
AATTATTC | 0.352
CTGTTAAC | 0.141
GTATTACA | 0.224
TACGTTGA | 0.0324
GCGCCACC | -0.15
CAATATGC | 0.0377
CTAATTTA | 0.389
AAATACTA | 0.383
GACATATA | 0.362
ACATTTAG | 0.177

Sequence | PBM 8-mer E-score
AACAAATA | 0.369
ATAGTAAA | 0.327
TCCCACAA | 0.0216
CCTTTAAA | 0.211
AACGCCAG | -0.15
ACGGCAAC | -0.107
CATATAGA | 0.187
AATAAAGG | 0.228
CTTATTAA | 0.362
AAATCATG | -0.0303
AGGCCTAC | -0.133
AGGGGGAG | -0.246
CACCAGCC | -0.0802
ATTTTTCC | 0.0867
GATTAACC | 0.0145
AAACATAG | 0.216
TAATACTA | 0.37
AACAAGAT | 0.164
ATATTTGC | 0.351
CAATAACA | 0.283
AACAATCT | 0.0729
CTATACAG | 0.00215
ATCTCGAA | -0.0688
AGTATTAC | 0.306
CAGGGTCG | -0.317
AAGATTGG | 0.154

Sequence | PBM 8-mer E-score
AATATTCC | 0.375
ATTATAAT | 0.468
AGTTTATC | 0.144
TAATATGA | 0.354
CCTAACCA | -0.103
GAGGGGAC | -0.373
AAAGTTTC | 0.296
ACTTTTTC | 0.0911
GATTAAGA | 0.157
GCATCCCC | -0.212
AGGCCGAG | -0.0711
CTTGTCGC | -0.147
AATAATGG | 0.372
ATTTAAAG | 0.354
CTATTAGC | 0.136
AATTATCA | 0.325
AATTGTAA | 0.305
GTAAAATA | 0.345
GACTAGTC | -0.0899
CTAAGTAG | 0.0522
CTCATATA | 0.324
GTAATGAC | -0.00906
AAGGGGTA | -0.15
TATTCTGA | 0.132
GTAAGTTA | 0.396
AGTGTTTC | 0.161

Sequence | PBM 8-mer E-score
AAATAACG | 0.331
TCTAGGCA | -0.16
CCATATTC | 0.161
ATAAGTAT | 0.356
GGCGGTTA | -0.177
TAAATATA | 0.442
AGGAACCT | -0.139
ATACTATA | 0.377
AATTATAG | 0.37
ATTAAATC | 0.382
GCACATTA | 0.19
AATAAGTA | 0.387
CAGTAATA | 0.273
AGTCACAT | -0.0559
AATATTGT | 0.355
ATCTATAA | 0.209
ATAATATA | 0.475
CTAAAATC | 0.148
GTTAATAA | 0.377
AGGACGGA | -0.0832
AAAAGTTA | 0.371
CATATTCA | 0.184
CTGTTTAA | 0.302
ATAATAAG | 0.43
AAACATAT | 0.361
AAATTTAA | 0.408

Sequence | PBM 8-mer E-score
ATAACTTC | 0.351
ATAATAAC | 0.422
CGTATACA | 0.17
GAATCATA | 0.151
CTTATTAC | 0.367
TAGAAAAA | 0.0922
CTACCTAC | -0.00994
CGTCTCAG | -0.227
AAGAGACT | -0.04
ACTTGGAC | 0.0426
GAAATAAC | 0.3
CCAACCGA | -0.0134
GCGCGTAC | -0.156
ATATACAG | 0.379
ACTTAAGT | 0.314
ATTATACG | 0.274
CTATCCAA | -0.0391
ATTAATAA | 0.468
AATAAGTG | 0.254
CTGTATTC | 0.0463
CTCTCTAC | -0.0519
ATTATAGA | 0.331
GCTAGAGA | -0.188
CTGGAACA | 0.00992
GGCCCACC | -0.28
ATGTTATG | 0.152

Sequence | PBM 8-mer E-score
ACTTTTTG | 0.122
CAGCGAGC | -0.199
CATTTAAA | 0.386
AATATGTC | 0.233
CCGAAACA | 0.00391
TGTATAAA | 0.258
AACTATTC | 0.255
TCCTGTCA | -0.158
AAGTAGGT | 0.0927
ACATAACT | 0.268
AAGATAAT | 0.287
ACGGACGA | -0.238
GGATAAAA | 0.265
TCAGCCCA | -0.133
ATCAGGCA | -0.0666
ACATCTTC | 0.185
AATTTCCC | 0.207
CCCTGTTA | -0.0586
AAAGGTCA | -0.0376
GCAATTAC | 0.169
CCTAACCG | -0.115
CCTATTAC | 0.151
GTATAAGA | 0.278
GGCAATAA | 0.228
CTGTATTA | 0.36
CCTGCGCC | -0.28

Sequence | PBM 8-mer E-score
AATAATAC | 0.419
GTATACTA | 0.373
GAGCAAAC | -0.0867
GATTTGAA | 0.2
AAGTCTCT | 0.0309
ACAACAAG | 0.138
ATAAATTC | 0.309
ACTAATGA | 0.138
GATATTAC | 0.293
ACTCCTGA | -0.0172
GGGAACTA | -0.0248
TCATATGA | 0.204
GATAGTAA | 0.284
ACTTTATC | 0.105
AACCTTTA | 0.192
AATTACGT | 0.263
AGCAGGAA | -0.195
CGTATATA | 0.378
AAAACGTA | 0.142
ATTAAATA | 0.421
ATTACTCG | 0.169
GAACCTGA | -0.0412
AATATGCA | 0.264
GCAATAAA | 0.214
CAATACTC | 0.106
AAATTTTA | 0.35

Sequence | PBM 8-mer E-score
ACATATGC | 0.129
AAATATGC | 0.305
TAATTTGA | 0.201
GATTTTAA | 0.248
CCCTTCGC | -0.248
GTCAATTA | 0.164
GAATTTAA | 0.264
AGTTAATA | 0.406
ACATTAAG | 0.265
TAAATTTA | 0.414
TGTGCCAA | -0.0753
ATGACACG | -0.12
AACTTTAT | 0.357
ACGGTTTC | -0.215
ATGTAGTC | 0.1
ATTTTTAA | 0.323
TTATACAA | 0.359
GCGTATAA | 0.201
AACGCGGA | -0.163
AATTGAGA | 0.0559
AGATATTA | 0.412
ACAATAAA | 0.356
AAATAACT | 0.375
ACGTATAC | 0.136
ATAAATCG | 0.255
CAACTTAA | 0.31

Sequence | PBM 8-mer E-score
CCGCGGCG | -0.0831
AATGACCG | -0.00123
ACTAAATA | 0.31
TAGGAGGA | -0.23
CTAACTGA | 0.0161
ATTTAAGC | 0.309
AACATTAC | 0.234
AGTTATAC | 0.393
CGGGACAG | -0.151
AATATGTA | 0.365
TAAATCAA | 0.341
CGTAATTA | 0.31
CAATTATA | 0.414
GGTTATAC | 0.0501
ATGTATTG | 0.244
CTATATCA | 0.16
CTAAGTTC | 0.232
AAAATATA | 0.43
GGGTTCAC | -0.111
AGTCCACT | -0.0256
CATAAACA | 0.221
CTGTGCTA | -0.0139
CTTCGAGC | -0.301
GAATAGTA | 0.229
GATAAGAA | 0.121
GAGACATC | -0.0544

Sequence | PBM 8-mer E-score
ATTAAAAA | 0.321
ATCCTATA | 0.189
AAGCCGCT | -0.232
TAGGGTAA | 0.133
GTTATAAC | 0.434
TCGCCAAA | -0.0154
ACAAATTA | 0.35
AAGAATTA | 0.295
CAACTTTA | 0.297
ATAACTAT | 0.388
ACTATTAA | 0.411
ATTTATCA | 0.301
GAATGGCA | -0.00364

From the supplement of paper PMC4466236
